Laboratory results from PubChem BioAssay AID1159580 (chemical genetic matrix, 2015).
Hit rate of the full screen: of about 5,500 compounds, about 2,000 (36%) were called active. Another 18% or so got no clear call; they are omitted. Rule as the data show it: active = normalized growth mostly below about 0.91 (no sharp cut-off); inconclusive = no clear call, values can overlap the other calls; inactive = mostly above about 0.92. This is one part of the list.

Assay: chemical genetic growth profiling, strain panel (AID 1159580);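 also: tested at 20 µM; growth read once vehicle control cultures reached saturation at 30 °C; 1 = growth at the plate median or of vehicle wells; lower values mean less growth of the strain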
Details: S. cerevisiae deletion strains, growth OD

Measured: normalized growth

COc1cc(O)c(C(=O)/C=C/c2ccc(OC)c(O)c2)c(OC)c1
active: locus YAL026C, strain drs2, hits give low values 0.906 | locus YBR009C, strain hhf1, hits give low values 0.846 | locus YBR023C, strain chs3, hits give low values 0.912 | locus YDR195W, strain ref2 1.17 [resistant] | locus YDR392W, strain spt3, hits give low values 0.413 | locus YER155C, strain BEM2 (second series), hits give low values 0.765 | locus YGL253W, strain hxk2, hits give low values 0.806 | locus YHR142W, strain chs7, hits give low values 0.712 | locus YJL095W, strain BCK1 (second series), hits give low values 0.86 | locus YJL129C, strain trk1, hits give low values 0.852 | locus YJL164C, strain tpk1, hits give low values 0.842 | locus YJL166W, strain qcr8, hits give low values 0.799 | locus YJL187C, strain SWE1, hits give low values 0.914 | locus YKL160W, strain elf1, hits give low values 0.893 | locus YLL001W, strain dnm1, hits give low values 0.891 | locus YLL026W, hits give low values 0.857 | locus YLR027C, strain aat2, hits give low values 0.841 | locus YLR221C, strain rsa3, hits give low values 0.79 | locus YLR258W, strain gsy2, hits give low values 0.903 | locus YLR262C, strain YPT6 (second series), hits give low values 0.752 | locus YLR320W, strain mms22, hits give low values 0.793 | locus YML120C, strain ndi1, hits give low values 0.828 | locus YMR058W, strain fet3, hits give low values 0.847 | locus YMR205C, strain PFK2, hits give low values 0.845 | locus YNL071W, strain lat1, hits give low values 0.566 | locus YOR070C, strain gyp1, hits give low values 0.895 | locus YOR083W, strain WHI5, hits give low values 0.859 | locus YOR106W, strain vam3, hits give low values 0.822 | locus YOR290C, strain snf2, hits give low values 0.751 | locus YPL051W, strain arl3, hits give low values 0.856 | locus YPL078C, strain atp4, hits give low values 0.796
inactive: locus YAL021C, strain ccr4, hits give low values 0.994 | locus YAL030W, strain snc1, hits give low values 0.961 | locus YBL061C, strain skt5, hits give low values 0.939 | locus YBR171W, strain sec66, hits give low values 0.993 | locus YBR231C, strain swc5, hits give low values 0.925 | locus YBR279W, strain paf1, hits give low values 0.965 | locus YCL011C, strain gbp2, hits give low values 0.91 | locus YCL016C, strain dcc1, hits give low values 0.971 | locus YCL061C, strain MRC1, hits give low values 0.954 | locus YCL069W, strain vba3, hits give low values 0.946 | locus YCR088W, strain abp1, hits give low values 0.995 | locus YDL005C, strain med2, hits give low values 1.01 | locus YDL040C, strain nat1, hits give low values 1.01 | locus YDR001C, strain nth1, hits give low values 0.992 | locus YDR069C, strain doa4, hits give low values 1.06 | locus YDR137W, strain rgp1, hits give low values 0.912 | locus YDR159W, strain sac3, hits give low values 0.929 | locus YDR297W, strain sur2, hits give low values 1.01 | locus YDR334W, strain swr1, hits give low values 0.983 | locus YDR335W, strain msn5, hits give low values 0.935 | locus YEL003W, strain gim4, hits give low values 0.927 | locus YEL037C, strain rad23, hits give low values 0.988 | locus YEL061C, strain CIN8 (second series), hits give low values 0.918 | locus YER015W, strain faa2, hits give low values 0.956 | locus YER016W, strain bim1, hits give low values 1.02 | locus YER111C, strain swi4, hits give low values 0.98 | locus YFR010W, strain ubp6, hits give low values 0.959 | locus YGL167C, strain pmr1, hits give low values 1.02 | locus YGL173C, strain kem1, hits give low values 0.939 | locus YGL227W, strain vid30, hits give low values 0.96 | locus YGL240W, strain doc1, hits give low values 0.946 | locus YHR013C, strain ard1, hits give low values 1.02 | locus YHR027C, strain rpn1, hits give low values 0.987 | locus YHR030C, strain SLT2, hits give low values 0.922 | locus YHR079C, strain IRE1, hits give low values 0.943 | locus YJL092W, strain hpr5, hits give low values 0.957 | locus YJL095W, strain BCK1, hits give low values 0.941 | locus YJL115W, strain asf1, hits give low values 1 | locus YJL154C, strain vps35, hits give low values 1.02 | locus YJR066W, strain TOR1, hits give low values 0.897 | locus YKR026C, strain gcn3, hits give low values 0.992 | locus YKR091W, strain srl3, hits give low values 1.01 | locus YLL041C, strain sdh2, hits give low values 1.01 | locus YLR113W, strain HOG1, hits give low values 0.982 | locus YLR342W, strain FKS1, hits give low values 1 | locus YLR357W, strain rsc2, hits give low values 0.933 | locus YLR370C, strain arc18, hits give low values 0.944 | locus YLR384C, strain iki3, hits give low values 1.03 | locus YMR125W, strain sto1, hits give low values 0.9 | locus YMR129W, hits give low values 0.992 | locus YMR231W, strain pep5, hits give low values 0.98 | locus YNL183C, strain NPR1, hits give low values 0.958 | locus YNL209W, strain ssb2, hits give low values 1.01 | locus YNL248C, strain rpa49, hits give low values 0.909 | locus YNL322C, strain KRE1 (second series), hits give low values 0.997 | locus YNR049C, strain mso1, hits give low values 0.997 | locus YOR001W, strain rrp6, hits give low values 0.905 | locus YOR080W, strain dia2, hits give low values 1.01 | locus YOR231W, strain MKK1, hits give low values 0.931 | locus YOR265W, strain rbl2, hits give low values 0.988 | locus YOR270C, strain vph1, hits give low values 0.833 | locus YPL106C, strain sse1, hits give low values 0.929 | locus YPL240C, strain hsp82, hits give low values 0.976 | locus YPL256C, strain CLN2, hits give low values 0.942
